Results published in PubChem BioAssay.
Activity calls are given as the source filed them.

Test: resazurin metabolic signal in A549 cells – cell-based, resazurin fluorescence, 24 h, PK04 Diversity Set, profiling panel (AID 1171); note: test concentration not given here
Settings: A549 viability, higher = more signal, called active from +8 up or from −8 down

Q: For `CC(CCC(=O)OC[C@H]1O[C@H](C#Cc2ccccc2)C=C[C@@H]1Oc1ccc(C)cc1)=NOC[C@@H](O)[C@H]1O[C@@H]2OC(C)(C)O[C@@H]2[C@H]1O`, which z-score is on record?
A: -0.042 (inactive)

Q: For `CC(C)N1CC=CC23O[C@@H]4C=CCCOC(=O)C4[C@H]2C(=O)N(CCCCCCO)[C@@H]3C1=O` (stereo partly specified), which z-score is on record?
A: 0.711 (inactive)

Q: Which z-score does the source give for `O=C1[C@H]2[C@H]3[C@H](O)[C@H](O)CC(=NOC[C@@H](O)COCc4ccco4)[C@H]3CC[C@H]2C(=O)N1C1CCCCC1` here?
A: -0.381 (inactive)

Q: With `CO[C@@H]1COC(=O)CCC[C@@H](C)[C@H](OC)COC(=O)CCC[C@H]1C` as the molecule, how does the z-score read?
A: 0.183 (inactive)

Q: With `O=C1NC(=O)C2C1C=CC(C(O)Cc1ccccc1)N2Nc1ccccn1` (stereo unspecified) as the molecule, how does the z-score read?
A: -1.22 (inactive)

Q: With `CC(C)(C)OC(=O)CC[C@]1(C(=O)NCc2ccccc2)N=C(c2ccc(OCCCO)cc2)O[C@H]1c1ccccc1` as the molecule, how does the z-score read?
A: 0.198 (inactive)

Q: Which z-score does the source give for `CC(C)(C)OC(=O)CC[C@]1(C(N)=O)COC(c2ccc(OCCCO)cc2)=N1` here?
A: -1.05 (inactive)

Q: For `CC(C)CON=C1C[C@@H](O)[C@@H](O)[C@@H]2[C@@H]3C(=O)N(Cc4ccccc4)C(=O)[C@@H]3CC[C@@H]12`, which z-score is on record?
A: 0.676 (inactive)

Q: Which z-score does the source give for `C=CCOC(=O)[C@H]1[C@@H]2C(=O)O[C@@H](c3ccccc3)[C@@H](c3ccccc3)N2[C@@H](c2ccc(OCCOC(=O)[C@H]3C[C@H]4C(=O)N[C@@H](Cc5ccccc5)C(=O)N4[C@H]3c3ccc(O)cc3)cc2)[C@]12C(=O)Nc1ccccc12` here?
A: 1.7 (inactive)

Q: Which z-score does the source give for `O=C1[C@H]2[C@H]3[C@H](O)[C@H](O)CC(=NOCc4ccccc4)[C@H]3CC[C@H]2C(=O)N1c1ccc(F)cc1F` here?
A: -0.0399 (inactive)

Q: For `COC(=O)C1=C(C)[C@@H](O)[C@@H](C)[C@H](c2c(OC)c(OC)c(C)c(OC)c2OC)O1`, which z-score is on record?
A: -0.345 (inactive)

Q: Which z-score does the source give for `COC(=O)[C@@]1(Cc2ccc(OC)cc2)[C@H]2c3cc(C(=O)N4CCCC4)n(Cc4cc(F)c(F)c(F)c4)c3C[C@H]2CN1C(=O)c1ccccc1` here?
A: -1.08 (inactive)

Q: For `CC(CCC(=O)OC[C@H]1O[C@H](C#Cc2ccccc2)C=C[C@@H]1Oc1ccc(C)cc1)=NO[C@@H](C)c1cn([C@H](CO)Cc2ccccc2)nn1`, which z-score is on record?
A: 0.555 (inactive)

Q: For `CC(C)NC(=O)[C@@]1(c2ccc([N+](=O)[O-])cc2)CC(=O)N(CC23CC4CC(CC(C4)C2)C3)[C@@H]1c1ccc(CO)cc1I`, which z-score is on record?
A: -3.65 (inactive)

Q: For `COC(=O)[C@H](C)NC(=O)CCC1CC(OC(=O)NCCc2ccc(F)cc2)CC2(CCCC(COC(=O)NCCc3ccc(Cl)cc3)O2)O1` (stereo partly specified), which z-score is on record?
A: 0.544 (inactive)

Q: For `C=C(CCCC)C(=O)CC[C@@H](OC(C)=O)c1cccc(OCCO)c1`, which z-score is on record?
A: -0.713 (inactive)

Q: Which z-score does the source give for `CCOC(=O)[C@H](CC(C)C)NC(=O)CCC1CC(OC(=O)NCc2cccc3ccccc23)CC2(CCCC(COC(=O)NCCc3ccccc3OC)O2)O1` (stereo partly specified) here?
A: 0.45 (inactive)

Q: With `CCCCCN1CC=CC23O[C@@H]4C=CCOC(=O)[C@@H]4[C@H]2C(=O)N(C(CO)C(C)C)[C@@H]3C1=O` (stereo partly specified) as the molecule, how does the z-score read?
A: 0.0963 (inactive)

Q: For `CCOC(=O)[C@H](CC(C)C)NC(=O)CCC1CC(OC(=O)NCc2cccc3ccccc23)CC2(CCCC(COC(=O)NCCN3CCOCC3)O2)O1` (stereo partly specified), which z-score is on record?
A: 1.29 (inactive)

Q: For `Cc1ccc(F)cc1S(=O)(=O)N[C@@H]1CCN(Cc2ccc(CC(C)C)cc2)C1`, which z-score is on record?
A: 0.0665 (inactive)

Q: For `O=C1[C@H]2[C@H]3[C@H](O)[C@H](O)CC(=NOC[C@@H](O)COCc4ccco4)[C@@H]3CC[C@H]2C(=O)N1c1ccc(F)cc1F`, which z-score is on record?
A: 0.24 (inactive)

Q: For `CCCNC(=O)[C@@H]1c2ccccc2C(=O)N(c2ccc(C)cn2)[C@H]1c1ccc(CO)cc1`, which z-score is on record?
A: 0.418 (inactive)

Q: With `CC[C@@H](c1ccccc1)n1c(=O)n2n(c1=O)[C@H]1[C@H](O)[C@@H]3O[C@@H]3C(=NOCC=C(C)CCC=C(C)C)[C@H]1CC2` as the molecule, how does the z-score read?
A: -0.0334 (inactive)

Q: For `CC(C)[C@@H](OCc1ccccc1)[C@H](C)C=NO[C@H](C)c1cn([C@H](CO)Cc2ccccc2)nn1`, which z-score is on record?
A: -1.02 (inactive)

Q: With `Cc1cc2c(c(=O)o1)[C@H](O)[C@H]1O[C@H]1C2=O` as the molecule, how does the z-score read?
A: -0.506 (inactive)

Q: Which z-score does the source give for `COCCCNC(=O)[C@]1(Cc2ccccc2)N=C(c2ccc(OCCCO)cc2)O[C@@H]1c1ccccc1` here?
A: 2.67 (inactive)
